This is a sample that favours compounds with a hit; in the whole collection about 12% have one here.
Cl transport mod = modulates chloride dependent transport by human KCC2; KCC2 cells, thallium flux FluoZin-2 fluorescence; actives 2.2% (n = 190,000); Q9H2X9; B-score of Tl+ flux slope (higher = more flux/activation; lower = inhibition) at 10 µM;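 active = thallium flux slope and its plate-corrected score both differing from the plate sample mean at a set confidence after two filtering rounds, in either direction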;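 note: slope of fluorescence scaled to starting intensity during 10 to 20 s after thallium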
Target sequence (Q9H2X9 whole entry, looked up): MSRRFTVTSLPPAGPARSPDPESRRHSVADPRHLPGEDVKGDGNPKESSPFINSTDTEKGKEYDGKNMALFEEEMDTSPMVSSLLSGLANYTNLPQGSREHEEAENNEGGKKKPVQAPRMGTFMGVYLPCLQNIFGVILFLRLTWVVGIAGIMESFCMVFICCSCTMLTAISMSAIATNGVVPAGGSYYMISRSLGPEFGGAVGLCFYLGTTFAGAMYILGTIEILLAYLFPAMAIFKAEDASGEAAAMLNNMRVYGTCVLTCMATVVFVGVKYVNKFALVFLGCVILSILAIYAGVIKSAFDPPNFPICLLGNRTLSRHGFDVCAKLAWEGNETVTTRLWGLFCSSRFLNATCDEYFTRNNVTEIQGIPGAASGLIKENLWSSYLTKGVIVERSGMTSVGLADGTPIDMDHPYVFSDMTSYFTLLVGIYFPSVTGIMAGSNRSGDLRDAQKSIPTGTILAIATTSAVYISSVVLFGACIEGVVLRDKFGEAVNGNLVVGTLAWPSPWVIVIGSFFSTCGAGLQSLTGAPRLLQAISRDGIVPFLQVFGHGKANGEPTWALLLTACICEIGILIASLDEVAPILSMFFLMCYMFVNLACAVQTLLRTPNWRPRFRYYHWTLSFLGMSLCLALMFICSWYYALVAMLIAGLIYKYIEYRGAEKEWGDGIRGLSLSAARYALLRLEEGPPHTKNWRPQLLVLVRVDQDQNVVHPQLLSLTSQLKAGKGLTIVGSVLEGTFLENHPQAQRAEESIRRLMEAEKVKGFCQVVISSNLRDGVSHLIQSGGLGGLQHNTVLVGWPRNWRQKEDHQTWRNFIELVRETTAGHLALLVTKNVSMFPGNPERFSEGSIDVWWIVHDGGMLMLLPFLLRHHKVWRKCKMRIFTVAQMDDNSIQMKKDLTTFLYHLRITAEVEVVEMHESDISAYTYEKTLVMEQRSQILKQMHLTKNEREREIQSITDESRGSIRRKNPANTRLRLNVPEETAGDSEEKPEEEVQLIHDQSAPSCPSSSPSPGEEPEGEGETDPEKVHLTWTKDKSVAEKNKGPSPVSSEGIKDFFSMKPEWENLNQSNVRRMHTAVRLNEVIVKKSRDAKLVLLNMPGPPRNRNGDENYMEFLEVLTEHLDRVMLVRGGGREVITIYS
WT yeast gro inh = growth inhibition of WT yeast, mitochondrial fusion screen; mitochondrial fusion phenotypic screen, WT strain; inhibition, % at 10 µM; actives 2.1% (n = 190,000); in the data active = inhibition above about 58%; tested in S. cerevisiae
Ins promoter up = MIN6 insulin promoter up-regulation; MIN6 insulin promoter-GFP reporter, high-content imaging; active compounds read high; z-score at 5 µM; actives 0.3% (n = 190,000); AID 1625;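 active = z-score above 3 at 5 µM with at least 500 cells counted in the well; inconclusive = wells under 500 cells, flagged as cytotoxic or low count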
INS promoter inh = TRM-6 insulin promoter activity inhibition; AID 1273; actives 0.9% (n = 130,000); TRM-6 cells (human fetal islet line), insulin promoter-eGFP reporter, imaging; reporter expression induced with tamoxifen; inhibition, % at 2 µM;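 active = inhibition above the mean plus 3 SD, with well images judged a real hit on visual review, cut at about 60% in these data, passing the limit was not always enough; inconclusive = inhibition over the cutoff but images rejected on review; inactive = inhibition not above the cutoff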
ROMK primary = human ROMK K+ channel modulation, primary screen. B-score at 10 µM. P48048. actives 2% (n = 130,000). Tet-inducible ROMK, thallium flux fluorescence; actives lie on both sides;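 active = signal ratio slope over the read window, or its plate-corrected B-score, at least 3 SD from the plate mean, either direction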;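 note: B-score of the F/F0 ratio slope over 7 to 12 s after thallium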
L major viab = inhibitors of Leishmania major promastigote growth | AID 1063 | actives 9% (n = 200,000) | Leishmania major promastigotes, resazurin fluorescence viability | inhibition, % at 10 µM; in the data active = inhibition above about 50%;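 note: promastigotes grown with compound for 44 hours at 28 °C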
KCC2 sec1 = confirmation of human KCC2 transport modulators; shares compounds with Cl transport mod; HEK293-KCC2, thallium flux, FluoZin2 fluorescence; active compounds read high; normalised thallium flux (F/F0 slope) at 10 µM; actives 15% (n = 3,700); AID 1713;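 active = thallium flux slope above the same plate's solvent-only control mean plus 3 SD; inconclusive = the two replicate wells disagree; inactive = no significant difference from solvent-only control wells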
KCC2 bumet counter = thallium flux despite bumetanide block in KCC2 cells, secondary assay 3 | actives 49% (n = 3,700) | HEK293-KCC2 + bumetanide/ouabain, thallium flux FluoZin2; active compounds read high | normalized thallium flux at 10 µM | AID 1714 | shares compounds with Cl transport mod;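 active = thallium entry rate above the same plate's blocked-transporter control wells by more than 3 SD; inconclusive = the two repeat wells disagree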;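 note: raw slope of fluorescence over initial fluorescence between 10 and 20 s after thallium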
KCC2 sec2 = KCC2 (human) modulation, second secondary assay; HEK293-KCC2, thallium flux FluoZin2 fluorescence; actives lie on both sides; F/F0 rise rate, 10–20 s post-thallium; normalized thallium flux at 10 µM; shares compounds with Cl transport mod; actives 23% (n = 3,700);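 active = thallium flux slope more than 3 SD above or below the plate's solvent-only control mean, mostly below; inconclusive = the two repeat wells disagreed; inactive = no significant shift from solvent-only controls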;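 note: raw slope with 0.1% DMSO as baseline and bumetanide as block control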
HEK293 Tl flux = counter-screen for KCC2 modulators: effect in parental HEK293 cells; shares compounds with Cl transport mod; thallium flux FluoZin2, ouabain; baseline-ratio fluorescence slope, 10–20 s after thallium; thallium flux rate (normalised fluorescence) at 10 µM; actives 46% (n = 3,700); AID 1716;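 active = thallium flux rate significantly above the same plate's solvent-only control wells, beyond their mean plus 3 SD; inconclusive = the two replicate wells gave conflicting results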
KCC2 retest ouab = KCC2 (human) modulation, ouabain retest | AID 1717 | HEK293-KCC2, thallium flux FluoZin2 fluorescence; bidirectional: low = inhibitor, high = activator | actives 48% (n = 3,700) | shares compounds with Cl transport mod | raw Tl+ flux slope (below DMSO = inhibition, above = activation) at 10 µM;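 active = thallium flux slope beyond 3 SD from same-plate DMSO control mean in most replicates, usually higher, sometimes lower; inconclusive = repeat tests gave conflicting results; inactive = no significant difference from controls in most replicates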;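 note: slope of initial-normalized fluorescence between seconds 10 and 20 after thallium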
HEK293 Tl flux2 = parental HEK flux effect, counter-screen 2; shares compounds with Cl transport mod; AID 1718; thallium flux slope at 10 µM; actives 33% (n = 3,700); HEK293 parental, thallium flux FluoZin-2 fluorescence slope;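 active = thallium flux slope above the same plate's solvent-control mean plus 3 SD in both duplicate wells; inconclusive = duplicate wells that disagreed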;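 note: run without ouabain in cells lacking the KCC2 cotransporter; slope of fluorescence scaled to its starting value between 10 and 20 s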
An asterisk follows results filed as active; ? = inconclusive; nt = not tested or not shown.

SMILES | Cl transport mod | WT yeast gro inh | Ins promoter up | INS promoter inh | ROMK primary | L major viab | KCC2 sec1 | KCC2 bumet counter | KCC2 sec2 | HEK293 Tl flux | KCC2 retest ouab | HEK293 Tl flux2
Cc1csc(NC(=O)c2ccc3c(=O)n4c(nc3c2)CCCCC4)n1 | 0.17 | 13 | -0.7 | 32 | 0.082 | 10 | nt | nt | nt | nt | nt | nt
O=C(Nc1ccon1)c1ccc(S(=O)(=O)N2CCCCCC2)cc1 | 0.98 | 7 | 0.18 | 31 | 0.065 | -4 | nt | nt | nt | nt | nt | nt
S=c1[nH]c(-c2ccccc2)cn1/N=C/c1cccc2ccccc12 | 58* | 75* | 1.3 | -55 | 2.1 | -10 | 0.0079 | 0.079* | 0.077* | 0.078* | 0.086* | 0.07*
CCOC(=O)c1cnc2c(c(C)nn2C)c1Oc1ccc(Cl)cc1 | nt | 1 | -0.13 | -30 | nt | 30 | nt | nt | nt | nt | nt | nt
Clc1ccc(/C=C/c2nc3ccccc3[nH]2)cc1 | -0.24 | 17 | nt | nt | nt | 31 | nt | nt | nt | nt | nt | nt
O=C(NC(=S)N1CCCCC1)c1csc([N+](=O)[O-])c1 | 24* | nt | 0.82 | nt | nt | nt | 0.022* | 0.032* | 0.035 | 0.017* | ? | 0.013*
Cc1ccc2c(Cl)cc(Cl)c(OCC(=O)N(C(C)C)C(C)C)c2n1 | 4* | 33 | -1.4 | -21 | nt | 24 | 0.016 | 0.014* | 0.028 | 0.011* | 0.019 | 0.012
O=C(NC(=S)NCCC1=CCCCC1)c1cccnc1 | 14* | 44 | -1.4 | nt | -0.48 | -4 | 0.0098 | 0.036* | 0.031 | 0.013* | ? | 0.011*
COc1ccc(OCc2nn3c(-c4ccco4)nnc3s2)cc1 | 1.5 | 10 | 0.03 | -44 | nt | 3 | nt | nt | nt | nt | nt | nt
C=CCn1c(-c2cc3cccc(OC)c3o2)n[nH]c1=S | 3.7* | 17 | -0.47 | -36 | -0.4 | 9 | 0.0051 | 0.014* | 0.032 | 0.013* | ? | 0.016*
Fc1ccc(-n2c(-c3ccc4ccccc4n3)n[nH]c2=S)cc1Cl | 26* | 32 | -0.08 | nt | 0.01 | 5 | 0.0075 | 0.023* | 0.042* | 0.031* | 0.04* | 0.019*
O=C(Nc1ccccc1F)c1cc2c(s1)-c1ccccc1S(=O)(=O)C2 | -0.4 | nt | -0.88 | nt | -0.3 | nt | nt | nt | nt | nt | nt | nt
Cc1ccc(C)c(NC(=S)NNC(=O)c2sccc2C)c1 | 4.1* | -11 | nt | 17 | 0.088 | 4 | 0.011 | 0.026* | 0.038 | ? | 0.031* | 0.011
Cc1ccc(N(CN2CCCC2=O)C(=O)c2ccc(C)c(C)c2)cc1 | nt | -2 | -0.03 | -53 | -0.0083 | 3 | nt | nt | nt | nt | nt | nt
CCN(CCNC(=O)C1CCN(S(=O)(=O)CC)CC1)c1ccccc1 | 0.096 | 14 | 0.75 | 20 | -0.027 | 0 | nt | nt | nt | nt | nt | nt
O=S1(=O)CC2SC(=S)N(c3ccccc3)C2C1 (stereo not given) | -0.049 | nt | 0.1 | nt | 0.35 | nt | nt | nt | nt | nt | nt | nt
Cc1ccc(S(=O)(=O)NC2=NCN(Cc3cccnc3)CN2)cc1 | nt | -15 | 0.4 | nt | 0.58 | -3 | nt | nt | nt | nt | nt | nt
COc1ccc(C)cc1S(=O)(=O)N(C)CC(=O)NC1CCCC1 | 0.012 | -11 | -0.14 | 0 | 0.55 | 45 | nt | nt | nt | nt | nt | nt
